According to PubChem BioAssay AID1962 (The Scripps Research Institute Molecular Screening Center, 2009):
“And” between values parts separate entries of the source, which are not always exact repeats. Equal values may be shown once. About 2,500 (0.83%) of roughly 300,000 compounds were called active.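 The calls were made as follows: active = inhibition above the mean of all tested compounds plus 3 SD, set per screening campaign (cut at about 24% in these data); inactive = the rest.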 The full list was thinned out, with actives kept by preference.

Test system: tRNA 2'-phosphotransferase TPT1 (Candida albicans SC5314)
Test: Candida albicans TPT1 enzyme inhibitors, primary screen, biochemical, fluorescence polarization (AID 1962);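 also: plate controls were DMSO alone for no effect and ferristatin control at 100 nM for full effect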
Conditions: recombinant caTPT1, FP RNA substrate dephosphorylation; at 5 µM; stronger effect = higher value

| SMILES | inhibition |
| --- | --- |
| COc1ccc2c(c1)[C@]13CCCCC1C(C2)N(C)CC3 (stereo partly specified) | -1.13% (inactive) |
| O=C1N=c2ccccc2=C/C1=C\c1c(O)[nH]c(=S)[nH]c1=O | -1.76% (inactive) |
| CCCCC(=O)N/N=C/c1c(O)n(-c2ccccc2)c(=O)[nH]c1=O | -0.86% (inactive) |
| CCOCCc1c(O)[nH]c(=S)[nH]c1=O | -3.07% (inactive) |
| CCN1C(=O)C(=Cc2c(C)n(CC(=O)NCC3CCCO3)c3ccccc23)C(=O)N(CC)C1=S (stereo unspecified) | 24.2% (active) |
| COC(=O)COc1cc(C)cc2oc(=O)c3c(c12)CCCC3 | -2.95% (inactive) |
| Cc1cc(/C=C2/C(=O)NC(=O)N(Cc3ccco3)C2=O)c(C)n1-c1ccc(C(=O)O)cc1 | 22.2% (inactive) |
| CC/C(=N\NC(=O)c1ccccc1O)c1c(O)n(Cc2ccccc2)c(=O)[nH]c1=O | 46.6% (active) |
| Cn1c(O)c(C=Nc2ccc3c(c2)CCC3)c(=O)n(C)c1=O | -3.76% (inactive) |
| CN(C)C(=O)Oc1cc(OC(=O)N(C)C)cc(C(O)CNC(C)(C)C)c1 (stereo unspecified) | -1.53% (inactive) and -2.15% (inactive) |
| CCCCC(=O)N/N=C/c1c(O)n(CCC2=CCCCC2)c(=O)[nH]c1=O | 0.99% (inactive) |
| O=C1NC(=O)N(CCc2ccc(F)cc2)C(=O)/C1=C/C=C/c1ccccc1 | 13.3% (inactive) |
| CC(C)Nc1nc(Cl)nc(NC(C)C)n1 | -2.15% (inactive) |
| COc1cccc(C(=O)N2C[C@H]3C[C@@H](C2)c2cccc(=O)n2C3)c1 | -1.64% (inactive) |
| CN(C)CCCN=Cc1c(O)n(Cc2ccco2)c(=O)[nH]c1=O | 1.6% (inactive) |
| O=C1NC(=O)N(Cc2ccco2)C(=O)/C1=C\c1ccc(-c2ccc(F)cc2)o1 | 27.9% (active) |
| O=C(N/N=C/c1c(O)n(Cc2ccccc2)c(=O)[nH]c1=O)c1ccccc1 | 2.3% (inactive) |
| CN(c1ccccc1)c1ccc([N+](=O)[O-])c2nonc12 | 14.5% (inactive) |
| Cc1ccc(N2C(=O)NC(=O)C(CCc3ccncc3)(Cc3cccc(Cl)c3Cl)C2=O)cc1 (stereo unspecified) | 3.87% (inactive) |
| O=C(O)COc1ccccc1/C=C1\C(=O)NC(=O)N(CCC2=CCCCC2)C1=O | 7.72% (inactive) |
| CNC(=O)Nc1ccc(C(O)(C(=O)OC)C(F)(F)F)cc1 (stereo unspecified) | 0.47% (inactive) |
